Reference: PubChem BioAssay (NCI)
Compounds without any hit were thinned out: in the full panel of roughly 83,000, 20% have a hit.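 Single-dose data. Exposure time 48 hours. Values below 10 considered active.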 A number with no mark means an inactive call. Active and inactive are the calls of the source.

How the values were obtained:
Experiment in all cases: NCI-60 one-dose screen, 48 h (100 = growth as untreated, 0 = no growth, -100 = all killed)
Settings in all cases: 10 µM unless noted
[1] = test system: DU-145 prostate
[2] = test system: K-562 leukemia
[3] = test system: MALME-3M melanoma
[4] = test system: MDA-MB-231 breast
[5] = test system: RXF 393 renal
[6] = test system: SF-268 CNS
[7] = test system: SF-295 CNS
[8] = test system: SF-539 CNS
[9] = test system: UACC-257 melanoma
[10] = test system: M14 melanoma

Compound	growth [1]	growth [2]	growth [3]	growth [4]	growth [5]	growth [6]	growth [7]	growth [8]	growth [9]	growth [10]
C[C@H](Oc1cc(-c2cnn(C3CCNCC3)c2)cnc1N)c1c(Cl)ccc(F)c1Cl	77.8%	5.27% (active)	-38% (active)	52.2%	31.6%	59%	49.7%	68.3%	-45% (active)	-51.9% (active)
C#C[C@@]1(O)[C@@H](CO)O[C@@H](n2ccc3c(N)ncnc32)[C@@H]1O	3.75% (active)	4.79% (active)	-13.2% (active)	-14.7% (active)	-33.6% (active)	9.98% (active)	5.82% (active)	8.04% (active)	17.3%	-38.6% (active)
COC(=O)/C=C/c1cc(OC(C)=O)c2c(c1)C(C(=O)OC)C(c1ccc(OC(C)=O)c(OC(C)=O)c1)O2 (stereo not given)	11.2%	6.86% (active)	66.3%	16.4%	28.7%	39.6%	3.13% (active)	-6.94% (active)	45.4%	-6.22% (active)
C#Cc1ccccc1NC(=O)c1sc2nc3c(cc2c1N)CCCCC3	104%	90.5%	102%	93.5%	113%	104%	113%	101%	110%	93.9%
CC1(C)CC[C@]2(c3nnc(-c4ccncc4)o3)CC[C@]3(C)C(=CC[C@@H]4[C@@]5(C)CCC(=O)C(C)(C)[C@@H]5CC[C@]43C)[C@@H]2C1	91.2%	62.1%	86.1%	87%	101%	81.5%	79.7%	90.7%	78.4%	84.3%
Cc1nccc2c3ccc(OCc4cn(-c5ccccc5)nn4)cc3n(CCCc3ccccc3)c12	88.6%	36.5%	90.4%	79.6%	69.7%	88.3%	74.8%	78.2%	55.9%	83.3%
O=C(Nc1nc2ccc(C(F)(F)F)cc2s1)c1cc(Cl)ccc1O	25.9%	5.73% (active)	-16.6% (active)	-10.5% (active)	-2.8% (active)	19.5%	-31.2% (active)	14.6%	-8.55% (active)	15.1%
O=c1c2ccccc2oc2ccc(OCCCCCCN3CCCCCC3)cc12	65.6%	2.32% (active)	-47.2% (active)	43.7%	36.8%	61.7%	38.9%	54.9%	2.49% (active)	-32% (active)
CCSc1nc(Cl)c(C#N)c(-c2ccc(F)cc2)n1	104%	37.7%	106%	105%	103%	94.9%	97.7%	92.7%	93.8%	82.3%
CCOC(=O)c1cnn(-c2nc(-c3ccc(F)cc3)c(C#N)c(N3CCOCC3)n2)c1N	102%	91.8%	107%	107%	122%	98.7%	101%	97.2%	106%	106%
S=C(Nc1ccc(Cl)cc1)c1ccccn1	105%	90%	85.2%	93.1%	97.8%	96.5%	91.4%	102%	91.1%	103%
c1ccc(Sc2ncccn2)nc1	109%	90%	111%	109%	110%	104%	109%	96%	99.2%	99.2%
COc1cc(NC(=O)COc2cc(C)nc3ccc(OC)cc23)cc(OC)c1	97.8%	79.1%	82.8%	80%	94.2%	94.5%	96.8%	76.1%	82%	94.8%
